# IL-1B inflam inh = inhibitors of inflammasome signaling (IL-1 beta secretion); activity change, % at 57.5 µM; AID 743279; THP-1 LPS/ATP IL-1B secretion, AlphaLISA, 16 h; hits give low values; 360,000 compounds, 4.7% hits; in the data active means activity change below about -50%; inconclusive means mostly about -30% to -49%
#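 THP-1 cells pretreated 1 hr with compounds (up to 57.5 uM final), then stimulated with LPS (250 ng/mL final) plus ATP (1.25 mM final); secreted IL-1B measured by AlphaLISA after 16 hr, decreased signal indicating inhibition.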
# DT40 TDP1 no CPT = qHTS for Inhibitors of human tyrosyl-DNA phosphodiesterase 1 (TDP1): qHTS in cells in absence of CPT; DT40 Tdp1-/- hTDP1 cells, no CPT, ATP luminescence, 48 h; 420,000 compounds, 15% hits; Potency, µM (series often up to 46.2 µM), for inactives: top-dose activity change, negative = growth inhibition, actives largely listed as inhibitors; AID 686978, 2013; further: potency means the concentration at half of the fitted maximal effect; nearly all actives have a fitted effect of over 55% in size
#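 No-CPT arm: Tdp1-/-;hTDP1 DT40 cells (400/well) plus compounds, incubated ≥48 hr at 37 °C. Readout CellTiter-Glo luminescence.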
# HT1080 IDH1KD tx = kills HT-1080 cells with IDH1 knockdown; 360,000 compounds, 2% hits; Potency, µM (highest dose often 46.1 µM), without a hit: at the top dose activity, negative = toxicity, actives largely listed as cytotoxic; HT-1080 IDH1 knockdown viability, ATP luminescence, 48 h;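 further: potency means the concentration at half of the fitted maximal effect; 0% = DMSO wells and -100% = cell-free medium wells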
#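 Cytotoxicity counter-line: IDH1KD HT-1080, 48 h, CellTiter-Glo. Curves classed by r2, magnitude and activity.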
# TDP1 cell CPT = DT40-hTDP1 cell growth loss with CPT | chicken DT40 Tdp1-/-;hTDP1 cells + 20 nM CPT, ATP luminescence, 48 h | AID 686979 | 420,000 compounds, 12% hits | Potency, µM (highest dose often 46.2 µM), without a hit: at the top dose activity change, negative = growth inhibition, actives largely listed as inhibitors; further: potency means the concentration at half of the fitted maximal effect; nearly all actives have a fitted effect of over 55% in size
#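 Chicken DT40 Tdp1-/- cells complemented with human TDP1, 400 cells/well, exposed to compounds plus 20 nM camptothecin for at least 48 h at 37 C; viability read as ATP content by CellTiter-Glo luminescence.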
# ALOX12 inh = blocks human arachidonate 12S-lipoxygenase. 580,000 compounds, 1.1% hits. purified 12hLO, xylenol orange hydroperoxide absorbance. P18054. AID 1671190. Potency, µM (doses to about 108 µM), without a hit: at the top dose activity change, negative = inhibition, most hits filed as inhibitors; further: potency means the concentration at half of the fitted maximal effect
# Target sequence (P18054 whole entry, looked up): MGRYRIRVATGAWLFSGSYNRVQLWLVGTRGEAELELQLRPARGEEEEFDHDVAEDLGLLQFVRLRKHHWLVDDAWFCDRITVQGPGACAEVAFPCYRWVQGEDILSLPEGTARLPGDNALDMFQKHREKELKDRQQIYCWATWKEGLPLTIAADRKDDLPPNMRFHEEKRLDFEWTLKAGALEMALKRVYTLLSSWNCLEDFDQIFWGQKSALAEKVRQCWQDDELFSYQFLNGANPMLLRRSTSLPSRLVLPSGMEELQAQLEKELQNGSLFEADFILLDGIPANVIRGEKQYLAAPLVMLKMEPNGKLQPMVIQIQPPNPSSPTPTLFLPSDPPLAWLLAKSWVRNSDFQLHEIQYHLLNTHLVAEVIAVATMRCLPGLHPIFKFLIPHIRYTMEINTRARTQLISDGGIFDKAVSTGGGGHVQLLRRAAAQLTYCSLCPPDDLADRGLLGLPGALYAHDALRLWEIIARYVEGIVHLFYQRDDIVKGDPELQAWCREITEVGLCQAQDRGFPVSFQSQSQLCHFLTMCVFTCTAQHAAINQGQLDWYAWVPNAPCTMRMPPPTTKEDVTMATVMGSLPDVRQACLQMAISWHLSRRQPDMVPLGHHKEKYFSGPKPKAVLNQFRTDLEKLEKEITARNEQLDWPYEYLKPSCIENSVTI
#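 Purified human 12hLO (150 nM final) in 25 mM Hepes, 0.01% Triton X-100, pH 7.0 was preincubated 15 min at room temperature with compound. Then 40 uM arachidonic acid was added, 30 min. Hydroperoxide was read by Fe-XO absorbance ratio 573/405 nm.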
# HT1080-NT tox = kills 2HG-producing HT-1080-NT fibrosarcoma cells; HT-1080-NT fibrosarcoma viability, CellTiter-Glo ATP luminescence, 48 h; Potency, µM (titrated, usually from 46.1 µM), for inactives: top-dose activity, negative = less viability, hits mostly cytotoxic; 360,000 compounds, 1.6% hits;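 further: NT is the 2HG producing partner of a matched IDH1 knockdown line; potency means the concentration at half of the fitted maximal effect; 0% = DMSO-treated cells and -100% = media-only wells without cells; nearly all actives have a fitted effect of over 55% in size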
#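 Fibrosarcoma NT cells, 750 per well in 5% FBS RPMI, were exposed to compound for 48 hours. Viability: CellTiter-Glo luminescence.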
# Active calls of the source: *; ? = inconclusive; / = no result shown; [ ] = dose if it differs, or a comment. The full list was thinned out, with hits kept by preference. Unless noted, the call rests on the fitted dose curve; in most records, active means well fitted curve in the direction sought with a large enough effect; inconclusive means small, poorly fitted or top-dose-only effect, or another doubt; inactive means no such curve, though single readings can be large; an effect the other way counts as inactive or inconclusive. Unless noted, on the % scale 0 is the no-effect control and ±100 the full control effect.
SMILES,IL-1B inflam inh,DT40 TDP1 no CPT,HT1080 IDH1KD tx,TDP1 cell CPT,ALOX12 inh,HT1080-NT tox
CN1CCN(C(=O)CCNC(=O)Cn2ccc3ccccc3c2=O)CC1,-0.6,?,-12.7%,4.7%,0.2%,-4.5%
Cc1ccc2c(c1)c1c(n2CC(O)Cn2nc(C)c(Br)c2C)CCCC1 (stereo not drawn),-21.4,16.4µM*,?,?,-19.8%,?
Nc1nc(NCCCc2ccco2)cc(C2CC(O)C2)n1 (stereo not drawn),/,/,/,/,35.3%,/
Cc1ccc(Nc2nc(OC(C(F)(F)F)C(F)(F)F)nc(N3CCOCC3)n2)cc1,-80.4*,14.6µM*,-4.0%,?,3.2%,-0.6%
CC1(C(=O)NS(=O)(=O)C2CC2)CCCN(C(=O)c2cc3ccccc3s2)C1 (stereo not drawn),13.7,0.82µM*,9.0%,0.651µM*,0.1%,13.1%
CCN(C(=O)C1CCN(S(=O)(=O)c2cc(Br)cc3c2N(C(C)=O)CC3)CC1)c1cccc(C)c1,/,23.1µM*,/,?,-21.4%,/
COc1cc(NC(=O)C2(n3cnnn3)CCCCC2)cc(OC)c1OC,/,/,/,/,59.9%,/
CC(C)c1ccc(N2C(=O)CC(Sc3ncccn3)C2=O)cc1 (stereo not drawn),-14.5,?,8.9%,?,?,9.0%
COc1ccc(C(O)(c2ccccc2OC)C(CN2CCOCC2)c2ccccc2)cc1 (stereo not drawn),-6.2,?,-13.9%,?,-7.1%,-4.2%
CCn1c(=O)c(C(=O)Nc2ncccc2C)c(O)c2ccccc21,6.7,2.59µM*,-29.6%,2.31µM*,1.1%,-8.4%
Cc1ncn[nH]1,/,/,/,/,-2.5%,/
O=C(/C=C/c1cn(-c2ccccc2)nc1-c1ccccc1)Nc1ccc(C(=O)O)cc1,-1.8,?,23.1µM*,?,-8.8%,?
CC(O)(c1cccc(F)c1)c1nc(-c2cccc(C#N)c2)cs1 (stereo not drawn),15.7,?,-5.0%,?,-24.4%,?
O=C(NCc1ccc(F)cc1)N1CCCC(Cn2cnc3cccnc32)C1 (stereo not drawn),/,/,/,/,38.3%,/
CCOc1ccc(NC(=O)CSc2nc3ccsc3c(=O)n2CC)cc1,/,-19.8%,/,-22.3%,0.0%,/
C/C=C/c1ccc(OCCn2nnc3ccccc32)c(OC)c1,0.0,14.6µM*,-3.6%,18.4µM*,0.0%,-15.6%
Cc1nc(C)c(CC(=O)N2CCOc3ccc(CN4CCN(c5ccccn5)CC4)cc3C2)s1,/,7.31µM*,/,?,30.5%,/
Cc1ccc(CSC2=CS(=O)(=O)c3ccccc3N2)cc1,-5.7,?,-19.8%,?,25.1%,-18.5%
CN1/C(=C\C(=O)Nc2cccnc2)c2ccccc2CC1(C)C,5.7,10.3µM*,10.1%,18.4µM*,0.8%,0.7%
CCN(CC)S(=O)(=O)c1cc(NC(=S)NC(=O)C2CCCC2)ccc1C,-18.2,18.4µM*,-18.9%,23.1µM*,?,-11.3%
CNC(=O)[C@@H]1C[C@H](n2cc(CNC(=O)Nc3ccc(Cl)cc3)nn2)CN1,/,/,/,/,22.0%,/
CN(C(=O)C1CCN(S(=O)(=O)c2cccs2)CC1)C1CCCCC1,12.2,-16.1%,3.9%[9.24 µM],-17.1%,-18.0%,0.9%
CC(C)Cn1c([N+](=O)[O-])nc2c1c(=O)[nH]c(=O)n2C,-97.6*,4.61µM*,16.4µM*,3.26µM*,-4.7%,13µM*
COc1ccc(-c2cn3c(n2)sc2cc(C(=O)N4CCCCC4)ccc23)cc1,/,20.6µM*,/,?,-24.2%,/
Cc1ccc2[nH]c3ccccc3c(=O)c2c1,-15.6,11.6µM*,-21.9%,11.6µM*,61.6%,-10.9%
Cc1ccc(-n2[nH]c(C)c(/C=N/Nc3ccc([N+](=O)[O-])cc3[N+](=O)[O-])c2=O)cc1C,-14.9,20.6µM*,20.6µM*,?,-15.3%,?

# Screens from PubChem.
